High-throughput results (PubChem BioAssay)
S1P2 agonist = agonists of human S1P2 receptor. O95136. S1P2-expressing cell line, agonist reporter read-out. activation, % at 4.5 µM. 0.46% of 97,000 active. AID 729; in the data active = activation above about 16%;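 also: 0% = vehicle low control and 100% = maximal reference agonist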
Target sequence (O95136 whole entry, looked up): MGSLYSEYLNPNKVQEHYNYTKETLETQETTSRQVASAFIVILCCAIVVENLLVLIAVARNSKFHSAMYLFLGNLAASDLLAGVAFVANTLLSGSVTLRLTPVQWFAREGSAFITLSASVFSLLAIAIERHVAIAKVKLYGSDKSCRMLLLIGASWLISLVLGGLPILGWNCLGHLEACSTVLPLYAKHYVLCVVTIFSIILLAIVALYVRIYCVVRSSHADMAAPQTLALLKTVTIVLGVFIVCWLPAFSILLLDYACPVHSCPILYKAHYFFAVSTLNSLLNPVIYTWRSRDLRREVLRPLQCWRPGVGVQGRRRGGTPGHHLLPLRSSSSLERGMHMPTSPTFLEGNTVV
Candida biofilm = kills Candida albicans biofilms; C. albicans biofilm + clotrimazole, Alamar Blue; inhibition, % at 6 µM; 0.14% of 85,000 active;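 active = inhibition above 20%; inactive = inhibition below 20%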;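 also: preformed 24 hr biofilms exposed to compound for 48 hr; 0% = biofilm without compound and 100% = blank killed by clotrimazole plus chlorhexidine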
Smad3 inh = inhibitors of human Smad3 transcription factor binding; P84022; TR-FRET Smad3/Dy647-FoxH1 peptide binding, europium anti-His; inhibition, % at 25 µM; 0.29% of 88,000 active;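 active = compounds that reduce the energy-transfer binding signal between the protein and its labelled peptide by more than half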;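 also: 0% = Smad3 plus labelled peptide maximal FRET and 100% = peptide-only background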
GALR2 agonist = activates the human galanin receptor 2. GALR2-expressing cells, agonist activation read-out. 0.48% of 140,000 active. activation, % (concentration not given with the values); in the data active = activation above about 5%, passing the limit was not always enough;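 also: 0% = vehicle buffer wells and 100% = reference agonist at full effect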
S1P2 antag = blocks the human S1P2 receptor; O95136; cell-based S1P2 antagonist assay, inhibition at 5 uM; inhibition, % at 5 µM; 0.21% of 97,000 active; in the data active = inhibition above about 45%;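 also: CRE beta-lactamase reporter cells expressing human S1P2 stimulated with S1P; 0% = agonist at EC80 alone and 100% = agonist plus reference antagonist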
GALR2 blocker = antagonists of human galanin receptor 2 (GALR2). AID 828. 0.39% of 140,000 active. O43603. GALR2-expressing cells, antagonist mode. inhibition, % at 4 µM; in the data active = inhibition above about 27%;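 also: cells stimulated with galanin 1-16 at roughly its EC80; 0% = agonist challenge control and 100% = basal control without agonist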
* hit, by the source's call; . = not tested or not shown; [ ] = dose if it differs, or a comment. Hits are enriched below; roughly 1.3% of the tested compounds scored in any of these assays.

SMILES | S1P2 agonist | Candida biofilm | Smad3 inh | GALR2 agonist | S1P2 antag | GALR2 blocker
Cc1ccc(-n2c(SCC(=O)Nc3cc(C)on3)nc3c([nH]c4ccccc43)c2=O)cc1 | 17.7* | 0.1 | -13.2 | 2.3 | -9.3 | 3.2
COc1ccc(-c2ccc3c(N)c(C(=O)c4ccc(OC)c(OC)c4)sc3n2)cc1 | -4.2 | . | . | -1.8 | 30.7 | 9.9
Nc1cc(C2CCCC2)nn1-c1ccccc1 | -1.4 | 1.5 | -0.5 | -2.7 | 10.8 | 12.2
CC(C)NC(=O)c1ccc(C2SCC(=O)N2Cc2ccccc2)cc1 (configuration not stated) | -2.9 | 2.0 | 0.4 | -1.2 | 0.5 | 5.2
CCCc1cc(=O)[nH]c(/N=C(/NC(=O)c2ccccc2)Nc2ccc3c(c2)OCCO3)n1 | -7.5 | 4.2 | 0.9 | 0.0 | 12.9 | 10.1
COc1ccccc1C(=O)N1CCCN(C(=O)c2ccccc2OC)CC1 | 37.3* | 8.4 | 2.9 | -0.3 | 4.2 | -8.7
Cc1ccccc1Nc1nc2ccccc2s1 | . | . | . | -0.5 | . | 9.0
CCCc1cc(=O)[nH]c(/N=C(/NC(=O)C(C)N2C(=O)c3ccccc3C2=O)Nc2ccccc2)n1 (configuration not stated) | -3.1 | 3.2 | 52.6* | -0.2 | -2.4 | -6.9
COc1ccc(-c2csc(N3CCC(C(N)=O)(N4CCCCC4)CC3)n2)cc1 | -4.0 | -5.2 | -6.0 | -2.0 | -0.6 | -2.7
O=C(CC12CC3CC(CC(C3)C1)C2)NCC(=O)OCc1cc(=O)oc2ccc3ccccc3c12 | . | . | . | -0.1 | . | -1.4
O=C(Nc1ccc2c(c1)OCCO2)C1CCN(C(=O)c2ccccc2)CC1 | 23.7* | 9.4 | -3.5 | -2.7 | 9.5 | 3.5
COc1ccc(N2CCN(c3ncnc4c3[nH]c3ccccc34)CC2)cc1 | -2.8 | -2.8 | -2.9 | -0.4 | 62.8* | 14.5
CCCN1C2=C(C(=O)CCC2)C(c2ccc(F)cc2)C2=C1c1ccccc1C2=O (configuration not stated) | -2.9 | 5.2 | 1.0 | 0.2 | -8.1 | -1.4
O=C(CCn1cnc2ccccc2c1=O)Nc1nc(-c2ccc(Br)cc2)cs1 | . | . | . | 7.9* | . | -5.3
COc1cc(Cl)c(C)cc1NC(=O)CSc1nnc(-c2ccccn2)n1Cc1ccco1 | -1.4 | 6.2 | 9.7 | -1.0 | -5.9 | 5.2
CCS(=O)(=O)N1CCC(C(=O)NCCN2CCN(Cc3ccccc3)CC2)CC1 | -7.6 | 4.1 | 3.3 | 6.2* | -2.0 | -1.0
O=C(Nc1ccc2c(c1)OCCO2)C1CCN(C(=O)c2ccc(Br)cc2)CC1 | 0.5 | 3.5 | -10.0 | -2.4 | 0.0 | 1.8
O=C(O)c1cc2ccccc2c(Cc2c(O)c(C(=O)O)cc3ccccc23)c1O | . | . | 20.9 | . | . | .
CCOC(=O)c1cc(C#N)c(SCc2ccc(C#N)cc2)nc1C | 2.5 | 6.9 | 64.0*[fluorescence artefact?] | -0.2 | 4.5 | 0.7
COc1ccc(OC)c(C2C(C(=O)Nc3nc4ccccc4s3)=C(C)NC3=C2C(=O)CCC3)c1 (configuration not stated) | 23.7* | . | . | 14.2* | -19.6 | 0.6
CCOC(=O)C1CCN(Cc2nc3ccc(Cl)cc3n2CCO)CC1 | -8.1 | 3.7 | 13.5 | -3.4 | 5.7 | -5.2
Cc1cc(Br)ccc1OCCCCNCCO | 69.3* | . | . | -4.9 | 30.2 | 9.0
CCc1c(C)nc(Nc2nc(C)c3cc(OC)ccc3n2)[nH]c1=O | 8.7 | -2.8 | -7.3 | -0.9 | -22.0 | -0.2
CCCNC(=O)c1c(N)n(-c2cccc(OC)c2)c2nc3ccccc3nc12 | 20.9* | -0.1 | -5.6 | 17.7* | -29.1 | -5.1
O=C(C1CC1)N1CCN(C(c2ccccc2)c2ccccc2)CC1 | -3.0 | 41.0* | 4.5 | -1.6 | 8.8 | -15.5
SMILES | S1P2 agonist | Candida biofilm | Smad3 inh | GALR2 agonist | S1P2 antag | GALR2 blocker
Cn1cc(/C=C(\C#N)C(=O)Nc2ncc(Cc3cccc(Cl)c3)s2)c2ccccc21 | . | . | . | -0.2 | . | 0.7
COc1cccc(C2C(C(=O)Nc3nc4ccccc4s3)=C(C)NC3=C2C(=O)CC(C)(C)C3)c1OC (configuration not stated) | 11.4 | . | . | 6.3 | -16.8 | 1.3
Cc1nnc(NC(=O)CSc2nnc(Cc3cccn3C)n2-c2cccc(C(F)(F)F)c2)s1 | . | 23.5* | -8.9 | -1.1 | . | 7.4
CC(=O)n1cc(Nc2ccccc2C(=O)O)c2ccccc21 | -2.4 | 2.9 | 2.1 | -2.6 | 8.6 | 10.6
Cc1noc(C)c1COC(=O)[C@H](C)NS(=O)(=O)c1ccc(Cl)c(Cl)c1 | -3.2 | 7.5 | 2.5 | 14.2* | -13.6 | -7.6
CN1CCN(c2nc(-c3ccccc3)c3cc(Cl)ccc3n2)CC1 | 25.5* | 8.6 | -2.4 | 17.6* | 4.7 | 14.0
CCn1cc(C(=O)O)c(=O)c2cc(F)c(N3CCNCC3)cc21 | . | 21.9* | 10.9 | -0.7 | . | -6.4
